# Screening results (PubChem BioAssay)
# An excerpt weighted towards active compounds, which were near 6.7% of everything screened.
# Anthrax LF inh2 – blocks Bacillus anthracis lethal factor protease. P15917. multiplex microsphere protease cleavage assay, LF. inhibition, % at 10 µM. 360,000 tested, 0.12% active. AID 588501
# BoNT A protease – BoNT A light chain protease inhibition; multiplex microsphere protease substrate cleavage, flow cytometry; inhibition, % at 10 µM; 360,000 tested, 0.17% active; AID 588499
# GDH-TPI inh – inhibits GDH-TPI coupling enzymes, artifact for Mtb FBA screen | 360,000 tested, 1.2% active | inhibition, % at 4.8 µM | GDH-TPI coupled enzyme counterscreen, NADH absorbance; in the data active = inhibition above about 30%
# BoNT-F LC inh – BoNT F light chain protease inhibition. inhibition, % at 10 µM. 360,000 tested, 0.22% active. Multiplex microsphere protease cleavage assay, flow cytometry; in the data active = inhibition above about 35%, passing the limit was not always enough; inconclusive = no clear call, values can overlap the other calls
# Autofluor counter – counter-screen for toxin protease inhibitors: compound fluorescence. fluorescence intensity (no concentration beside the values). compound autofluorescence counterscreen, microsphere flow cytometry; hits give high values. 360,000 tested, 3.1% active; in the data active = fluorescence intensity above about 16000; inconclusive = no clear call, values can overlap the other calls
# FBA Mtb inh – Mtb fructose-bisphosphate aldolase inhibition | 360,000 tested, 2.3% active | inhibition, % at 1 µM | P9WQA3 | purified M. tuberculosis FBA, fluorescence read-out; in the data active = inhibition above about 27%
# Numbers stand for hits; – = inactive; ? = inconclusive; · = not tested or not shown; + = active, no number. Rule as the data show it, unless noted: active = inhibition above about 30%; inconclusive = no clear call, values can overlap the other calls; inactive = below that.
SMILES,Anthrax LF inh2,BoNT A protease,GDH-TPI inh,BoNT-F LC inh,Autofluor counter,FBA Mtb inh
COc1cc(NC(=O)c2sc3nc(C)nc(N4CCOCC4)c3c2C)cc(OC)c1OC,–,–,–,–,–,–
O=C(NCC1CCCCC1)c1ccc2nc([C@H]3C[C@H](O)[C@@H](CO)O3)[nH]c2c1,–,–,–,–,–,–
CC(=O)N1CCN(Cc2ccc(Br)s2)CC1,–,–,–,–,22754,–
COc1cc(N2N=C(c3ccccc3)CC2c2ccccc2)c(C=O)cc1C=O (stereo not drawn),–,–,–,?,–,–
COc1ccc(C(C(=O)NCC2CCCO2)N(C(=O)c2snc(C(N)=O)c2N)c2ccccc2)cc1OC (stereo not drawn),–,–,–,–,–,–
CC(=O)NC1C(=O)N(CC(C)C)c2ccccc21 (stereo not drawn),–,–,–,–,21274,–
CC(C)Nc1nnc(SCC(=O)NCc2ccc3c(c2)OCO3)s1,–,–,–,–,–,–
CNc1cncc(-c2cc(OC)ccc2OC)n1,–,–,–,–,–,–
Cn1c(=O)[nH]c(=O)c2c1nc(Sc1ccccc1)n2CCc1ccccc1,–,–,–,–,–,–
CC1=CC(=O)N(c2cccc(C(F)(F)F)c2)C1c1ccc(Cl)cc1 (stereo not drawn),–,–,–,–,23466,–
Cc1ccccc1OCc1nc2ccc(S(=O)(=O)N3CCOCC3)cc2[nH]1,–,–,–,–,22238,–
CCC(=O)c1cc2c(C)cc(=O)oc2c(C)c1OC,–,–,–,–,22529,–
COc1ccc2nc3sc(C(=O)N4CCN(C)CC4)cc3cc2c1,–,–,–,–,–,–
CCOC(=O)C1CCCN(C(=O)Cn2sc3nc(C)cc(C)c3c2=O)C1 (stereo not drawn),–,–,–,–,–,–
FC(F)(F)c1cc(-c2ccc(Cl)cc2)nc2ncnn12,·,·,–,·,·,142
Cc1ccccc1NC(=O)CCN1CCN(C)CC1,–,–,–,–,–,–
CC(C)(C)c1ccc(OCC(=O)NC2CCS(=O)(=O)C2)cc1 (stereo not drawn),–,?,–,–,19473,–
CC(=O)c1ccc(NC(=O)/C(=C\c2ccco2)NC(=O)c2ccco2)cc1,–,–,30.9,–,–,–
Oc1cccc(Nc2nc(O)c(/C=C3\C=Nc4ccccc43)s2)c1,–,–,41.2,–,–,–
O=C(CN(Cc1ccc(Br)cc1)S(=O)(=O)c1ccccc1)NCc1ccccn1,–,–,–,–,–,–
Cc1sc2ncnc(SCC(=O)NC3CC3)c2c1C,–,–,–,–,24257,–
CCCCC(CC)C(=O)NCc1ccc(F)cc1 (stereo not drawn),–,–,–,–,–,–
CCc1ccccc1NS(=O)(=O)c1ccc2[nH]cc(C(=O)NCC3CCCO3)c(=O)c2c1 (stereo not drawn),–,–,–,–,–,–
CC(C)(Oc1ccc(Cl)cc1)C(=O)OCC(=O)Nc1ncc(Cl)cc1Cl,–,–,–,–,22776,–
NNc1nc(-c2ccccc2)cc(-c2ccccc2O)n1,–,?,–,–,22292,–
SMILES,Anthrax LF inh2,BoNT A protease,GDH-TPI inh,BoNT-F LC inh,Autofluor counter,FBA Mtb inh
COC(=O)c1ccc(-n2cncn2)c([N+](=O)[O-])c1,–,–,–,–,?,–
COC(=O)NNC(=O)CCCOc1ccc(Cl)cc1Cl,–,–,–,–,–,–
O=C(CCC1CCCC1)Nc1ccccc1-c1ccccc1,–,–,–,–,–,–
Cc1cc(=O)oc2cc3c(cc12)OCCN3,–,–,–,–,–,+
c1ccc(COc2cccc(CNn3cnnc3)c2)cc1,–,–,–,–,–,–
CN(C)CCOCCSc1ccc(Cl)cc1,–,–,–,–,23961,–
COc1cc(NC(=O)COc2ccccc2)ccc1NC(=O)c1ccco1,–,–,–,–,–,–
COc1ccccc1NC(=O)CN1CCN(CC(=O)Nc2ccc(S(N)(=O)=O)cc2)CC1,–,–,–,–,–,–
Cc1cc(C)nc(NC(=O)c2cccc(Cl)c2)n1,–,–,–,–,22692,–
COc1ccc2cc3cc(C(=O)NCc4ccccn4)oc3nc2c1,–,–,–,–,–,+
Cc1cc(C(=O)N/N=C/c2cccnc2)c2ccccc2n1,–,–,–,–,–,–
Cn1cccc1Cc1nnc(SCC(=O)N2CCCCCC2)n1CCc1ccccc1,–,–,–,–,–,–
CN(C)c1ccc(C=NNc2nc3c([nH]2)c(=O)n(C)c(=O)n3C)cc1,–,–,47,–,–,–
CCOC(=O)CS(=O)(=O)c1nc(-c2ccc(F)cc2)cc(C(F)(F)F)n1,–,–,–,–,–,–
CC(C)OCCCNC(=O)c1c(N)n(/N=C/c2cccs2)c2nc3ccccc3nc12,?,?,–,?,?,–
COc1ccc(N2CCN(C(=O)COC(=O)Cc3ccc(F)cc3)CC2)cc1,–,–,–,–,–,–
Cc1ccc([N+](=O)[O-])cc1NC(=O)c1c(-c2ccccc2)noc1C,–,–,–,–,–,–
CC(Nn1cnnc1)c1cc(Cl)ccc1O (stereo not drawn),–,–,–,–,–,–
COc1ccc(-c2cc3nc(-c4ccccc4)cc(N4CCN(C(=O)c5ccsc5)CC4)n3n2)cc1,–,–,–,–,–,–
Nc1cc(N)cc(-c2nc3ccccc3o2)c1,–,–,–,–,–,–
CN1CCN(C(=O)c2cc3c(=O)n4ccccc4nc3s2)CC1,–,–,–,–,–,+
Cc1ccccc1NC(=O)NC1CCCc2ccccc21 (stereo not drawn),–,–,–,–,–,–
CCN(C(=O)CSc1nnc(-c2ccccc2F)n1N)c1c(N)n(Cc2ccccc2)c(=O)[nH]c1=O,–,–,–,–,–,–
Cc1ccc(C2=N/C(=C/c3cccs3)C(=O)N2Nc2ccccc2)cc1,58,80,–,43,–,–
Cc1oc(-c2ccc(Cl)cc2)nc1CN1CCC(C(=O)NCc2ccco2)CC1,–,–,–,–,–,–
SMILES,Anthrax LF inh2,BoNT A protease,GDH-TPI inh,BoNT-F LC inh,Autofluor counter,FBA Mtb inh
Cc1cc(C)cc(OCc2ccc(C(=O)O)o2)c1,–,–,–,–,–,–
Cc1ccccc1/C=C/c1nc2ccccc2c(=O)[nH]1,–,–,33.5,–,–,–
CCc1cccc(C)c1NC(=S)NCc1ccc2c(c1)cc(C)n2C,–,56.7,–,–,–,–
CCOCCCNC(=O)CN1C(=O)c2ccccc2Sc2ncccc21,–,–,–,–,–,–
COc1cc(CN2CCN(c3cccc(Cl)c3)CC2)cc(OC)c1OC,–,–,–,–,25470,–
CC(C)(C)c1ccc(C(=O)CC(=O)c2cc(Cl)ccc2O)cc1,–,–,–,–,21100,–
Cn1c(=O)c2c(nc(-n3ccnc3)n2Cc2ccccc2)n(C)c1=O,–,–,–,–,–,–
